Consider 41 compounds from paper PMC4336329 (PLoS ONE, 2015).

SMILES strings stand for the structures. Hit rate of the full screen: of about 310,000 compounds, about 14,000 (4.5%) showed an effect of 50% or more. Effects have a minus sign here. This is one part of a sample in which strong results are shown more often than they occur.
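Further: peak tail current of the secondary pulse compared with the same well before compound.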

human ether-à-go-go-related gene (hERG) potassium channel, sequence (Q12809 whole entry, looked up): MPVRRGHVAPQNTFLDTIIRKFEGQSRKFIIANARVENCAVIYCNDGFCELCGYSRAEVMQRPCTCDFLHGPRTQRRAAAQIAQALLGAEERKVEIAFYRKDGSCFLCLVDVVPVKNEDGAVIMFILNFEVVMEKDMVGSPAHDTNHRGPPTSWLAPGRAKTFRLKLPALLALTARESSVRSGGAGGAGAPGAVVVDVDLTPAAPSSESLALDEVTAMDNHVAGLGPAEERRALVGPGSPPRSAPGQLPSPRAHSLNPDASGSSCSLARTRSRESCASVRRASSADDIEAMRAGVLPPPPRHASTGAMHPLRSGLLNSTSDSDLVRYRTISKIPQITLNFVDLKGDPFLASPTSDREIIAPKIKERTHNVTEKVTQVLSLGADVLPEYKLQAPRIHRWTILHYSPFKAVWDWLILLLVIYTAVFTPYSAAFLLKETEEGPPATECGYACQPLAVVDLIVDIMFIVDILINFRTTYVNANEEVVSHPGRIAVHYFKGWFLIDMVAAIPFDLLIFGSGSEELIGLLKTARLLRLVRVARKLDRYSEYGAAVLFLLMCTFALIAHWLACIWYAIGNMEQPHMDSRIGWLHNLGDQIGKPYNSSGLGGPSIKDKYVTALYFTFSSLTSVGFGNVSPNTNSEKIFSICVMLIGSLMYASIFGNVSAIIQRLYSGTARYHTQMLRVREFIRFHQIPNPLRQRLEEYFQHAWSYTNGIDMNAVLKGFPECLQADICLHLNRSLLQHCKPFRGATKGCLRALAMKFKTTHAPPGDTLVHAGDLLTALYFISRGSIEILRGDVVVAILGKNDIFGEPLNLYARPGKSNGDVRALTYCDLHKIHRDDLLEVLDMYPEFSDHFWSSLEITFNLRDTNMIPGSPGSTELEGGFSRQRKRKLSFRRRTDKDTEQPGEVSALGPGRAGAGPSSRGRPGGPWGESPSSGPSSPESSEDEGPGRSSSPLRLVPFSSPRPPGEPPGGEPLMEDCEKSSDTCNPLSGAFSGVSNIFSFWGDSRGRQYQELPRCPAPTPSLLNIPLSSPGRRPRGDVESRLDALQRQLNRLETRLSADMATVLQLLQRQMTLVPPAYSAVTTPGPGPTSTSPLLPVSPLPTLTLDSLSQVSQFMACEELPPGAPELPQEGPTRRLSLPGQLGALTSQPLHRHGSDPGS

This assay concerns the target human ether-à-go-go-related gene (hERG) potassium channel (human, UniProt Q12809). The experiment in a line: primary screen, population patch clamp on CHO cells stably expressing hERG; higher = less effect of the substance.
`Cc1ccc(CCNC(=O)CNS(=O)(=O)c2ccc3nc(C)sc3c2)cc1`: the “hERG current change (%, negative = inhibition) at 10uM” value is 2.53%.

For the compound `Cc1cccc(N(CC(O)CN2CCCC2)S(=O)(=O)c2ccccc2)c1` (centres unmarked), the “hERG current change (%, negative = inhibition) at 10uM” value is listed as -57%.

As to `O=C1CC(c2ccccc2)CC(O)=C1C=NCCCN1CCOCC1` (centres unmarked), the “hERG current change (%, negative = inhibition) at 10uM” value is -9.92%.

Take `CC(C)Oc1ccc(C(=O)Nc2c3c(nn2-c2ccccc2)CS(=O)(=O)C3)cc1`: the “hERG current change (%, negative = inhibition) at 10uM” value is recorded as -65.9%.

In the case of `Cc1cc(NS(=O)(=O)c2ccc(NC(=O)CSc3nnc(-c4ccco4)n3C)cc2)nc(C)n1`, the “hERG current change (%, negative = inhibition) at 10uM” value is on record as 5.75%.

`Cc1cc(C)c(CN2CCC(CO)(CCOc3ccccc3)CC2)cc1C`: the “hERG current change (%, negative = inhibition) at 10uM” value was -65.2%.

Take `C/C=C/c1ccc(OCC(O)CN2CCCCCCC2)c(OC)c1` (centres unmarked): the “hERG current change (%, negative = inhibition) at 10uM” value is -35.4%.

Regarding `Cl.NC1=NC2(CCCCC2)N(c2cccc(Cl)c2)C(N)=N1`, the “hERG current change (%, negative = inhibition) at 10uM” value is on record as 27.9%.

Regarding `Cc1cc(Cl)ccc1C(=O)C1CCCN(C(=O)CCN2CCCO2)C1` (centres unmarked), the “hERG current change (%, negative = inhibition) at 10uM” value is recorded as -1.54%.

For the compound `COc1ccc(OC)c(NC(=O)C2CCN(C(=O)c3cccs3)CC2)c1`, the “hERG current change (%, negative = inhibition) at 10uM” value is 15.7%.

`CCCCCn1c(NC2CCCCC2)nc2c1c(=O)[nH]c(=O)n2C`: the “hERG current change (%, negative = inhibition) at 10uM” value is -17.6%.

Regarding `Cc1ccc(S(=O)(=O)c2cn(Cc3ccc(F)cc3)c3cc4c(cc3c2=O)OCO4)cc1`, the “hERG current change (%, negative = inhibition) at 10uM” value was -55%.

On to `COc1ccc(S(=O)(=O)Nc2ccccc2-c2nc3ccccc3[nH]c2=O)cc1`, for which the “hERG current change (%, negative = inhibition) at 10uM” value was -9.79%.

For the compound `O=C(NCCN1CCOCC1)c1cc(-c2ccc(Cl)s2)nc2ccccc12`, the “hERG current change (%, negative = inhibition) at 10uM” value is listed as -5.22%.

In the case of `Nc1nc2n(n1)C(c1ccco1)CC(c1ccc(Cl)c(Cl)c1)N2` (centres unmarked), the “hERG current change (%, negative = inhibition) at 10uM” value is reported as -31.4%.

For `COc1ccc2oc(=O)cc(CN3CCN(Cc4ccc(OC)c(OC)c4OC)CC3)c2c1`, the “hERG current change (%, negative = inhibition) at 10uM” value is listed as -39.7%.

As for `CCOc1ccccc1NC(=O)c1ccc(S(=O)(=O)N2CCOCC2)cc1`, the “hERG current change (%, negative = inhibition) at 10uM” value is recorded as -2.46%.

In the case of `CC(=O)C(Sc1nnnn1-c1ccc(O)cc1)c1ccccc1` (centres unmarked), the “hERG current change (%, negative = inhibition) at 10uM” value is -14.3%.

As to `Cc1ccc(C)c(-n2cc(CN3CCNC(=O)CC3)c(-c3ccccc3)n2)c1`, the “hERG current change (%, negative = inhibition) at 10uM” value is reported as -43.5%.

Regarding `COc1ccc(NCc2nnc(SCCN3CCCCC3)n2-c2ccc(C)cc2)cc1`, the “hERG current change (%, negative = inhibition) at 10uM” value is recorded as -66.7%.

For `CCOc1ccc(N2CC(C(=O)NCc3ccccc3)CC2=O)cc1` (centres unmarked), the “hERG current change (%, negative = inhibition) at 10uM” value is recorded as -12.3%.

As for `COc1ccc(S(=O)(=O)N2CCN(C)CC2)cc1C`, the “hERG current change (%, negative = inhibition) at 10uM” value is 7.28%.

In the case of `CCOC(=O)N1CCN(CC(=O)Nc2ccc(F)c(F)c2)CC1`, the “hERG current change (%, negative = inhibition) at 10uM” value is -62.4%.

In the case of `CCOC(=O)C1(Cc2cccc(OC)c2)CCN(C(C)COC)CC1` (centres unmarked), the “hERG current change (%, negative = inhibition) at 10uM” value amounted to 5.9%.

Consider `CC(=O)N1CCc2cc(S(=O)(=O)NCCC(=O)Nc3cccc(C)c3C)ccc21`, for which the “hERG current change (%, negative = inhibition) at 10uM” value is reported as 0.058%.

For the compound `CN(C)S(=O)(=O)c1cccc(NC(=O)COC(=O)c2cn(-c3ccccc3)nc2-c2ccccc2)c1`, the “hERG current change (%, negative = inhibition) at 10uM” value is reported as 12.3%.

With `c1ccc(COc2ccccc2CNc2nn[nH]n2)cc1`, the “hERG current change (%, negative = inhibition) at 10uM” value is recorded as 13.1%.

As for `Cc1cc(N)n(C2CCN(C)CC2)n1`, the “hERG current change (%, negative = inhibition) at 10uM” value is recorded as 1.99%.

Take `CCc1ccc(NC(=O)CSc2nc3ccccc3c(=O)n2CCCN2CCC(C)CC2)cc1`: the “hERG current change (%, negative = inhibition) at 10uM” value is given as -67.2%.

For `CSc1ccc(CNC(=O)C2CCC(=O)N(CCc3cccc(F)c3)C2)cc1` (centres unmarked), the “hERG current change (%, negative = inhibition) at 10uM” value is -77.1%.

For `COc1ccccc1C(=O)NCC(=O)NC(C)CCc1ccccc1` (centres unmarked), the “hERG current change (%, negative = inhibition) at 10uM” value was 1.99%.

As to `Cc1cc(C)c2c(N)c(S(=O)(=O)Cc3ccccc3)sc2n1`, the “hERG current change (%, negative = inhibition) at 10uM” value is recorded as -33.3%.

As for `CN(C)c1ccc(C(=O)c2ccc(N(C)C)c(N)c2)cc1N`, the “hERG current change (%, negative = inhibition) at 10uM” value is -3.79%.

With `Cl.Oc1cccc(Nc2nc(-c3ccccc3Cl)nc3ccccc23)c1`, the “hERG current change (%, negative = inhibition) at 10uM” value was 7.09%.

Take `O=C(NCCc1ccc(OC(F)F)cc1)C1CC(=O)N(c2ccc3c(c2)OCCO3)C1` (centres unmarked): the “hERG current change (%, negative = inhibition) at 10uM” value was -47.6%.

On to `O=[N+]([O-])CC(=Nc1ccc(Cl)cc1)N/N=C\c1oc(O)c2ccccc12`, for which the “hERG current change (%, negative = inhibition) at 10uM” value is recorded as 5.58%.

For `COC(=O)Nc1ccc(S(=O)(=O)N2CCCCC2)cc1`, the “hERG current change (%, negative = inhibition) at 10uM” value is listed as -4.21%.

For the compound `CCOC(=O)c1c(NC(=O)CN(C)C)sc(C(=O)N(CC)CC)c1C.O=C(O)C(=O)O`, the “hERG current change (%, negative = inhibition) at 10uM” value is listed as -17.6%.

Turning to `COc1ccccc1C(=O)NCC(=O)OCC(=O)c1ccc2c(c1)-c1ccccc1C2`, the “hERG current change (%, negative = inhibition) at 10uM” value is recorded as -0.208%.

Turning to `O=c1ccc2cc(S(=O)(=O)N3CCOCC3)ccc2o1`, the “hERG current change (%, negative = inhibition) at 10uM” value is reported as 4.83%.

`O=C(Nc1c2c(nn1-c1ccccc1)CS(=O)(=O)C2)c1ccccc1C(F)(F)F`: the “hERG current change (%, negative = inhibition) at 10uM” value was determined as 14.3%.
